An excerpt weighted towards active compounds, which were near 2.3% of everything screened.
CHRM1 PAM: human CHRM1 positive allosteric modulation | CHO-K1 hM1, Fluo-8 calcium fluorescence, ACh EC20; 0% = ACh EC20, 100% = maximal ACh | activation, % at 3 µM | hit rate 0.088% among 360,000 | AID 588819; in the data active = activation above about 19%, passing the limit was not always enough
Target sequence (P11229 whole entry, looked up): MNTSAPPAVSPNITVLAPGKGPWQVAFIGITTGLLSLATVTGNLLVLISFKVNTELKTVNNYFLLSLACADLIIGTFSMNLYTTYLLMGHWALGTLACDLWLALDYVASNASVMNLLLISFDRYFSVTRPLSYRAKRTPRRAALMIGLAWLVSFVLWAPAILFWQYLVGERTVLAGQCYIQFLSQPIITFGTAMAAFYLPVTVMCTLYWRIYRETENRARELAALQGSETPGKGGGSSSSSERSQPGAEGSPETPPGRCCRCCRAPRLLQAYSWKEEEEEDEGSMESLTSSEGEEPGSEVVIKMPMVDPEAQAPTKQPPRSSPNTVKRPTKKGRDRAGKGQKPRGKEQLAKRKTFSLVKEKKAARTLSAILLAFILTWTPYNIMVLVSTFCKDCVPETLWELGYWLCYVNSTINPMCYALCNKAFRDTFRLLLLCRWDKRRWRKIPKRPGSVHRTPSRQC
CHO-K1 Ca PAM: M1 PAM counterscreen hit in parental CHO-K1 cells; AID 602247; ATP EC20, Fluo-8 calcium fluorescence; 0% at ATP EC20, 100% at ATP max; hit rate 0.02% among 360,000; activation, % at 3 µM;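 active = activation above the run cutoff, the mean activation of all test compounds plus 3 SD, cut at about 40% in these data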;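 also: peak over basal fluorescence ratio in a 140 s read after ATP addition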
CHRM1 agonist: activates human CHRM1 receptor; P11229; CHO-K1 hM1, Fluo-8 calcium fluorescence, agonist mode; 0% DMSO, 100% acetylcholine EC100; activation, % at 3 µM; hit rate 0.33% among 360,000;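 active = activation above the run's mean compound activation plus 3 SD, cut at about 16% in these data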;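 also: peak over basal fluorescence ratio within a 140 s kinetic read after compound addition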
M1 antag: blocks human M1 muscarinic receptor | P11229 | CHO-K1 hM1, Fluo-8 calcium fluorescence, ACh EC80 antagonist | inhibition, % at 3 µM | hit rate 1.3% among 360,000;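 active = percent inhibition above its own plate's cutoff, namely the mean of that plate's compound wells plus 3 SD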;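 also: peak over basal fluorescence ratio during 140 s after agonist addition; 0% = ACh EC80 plus DMSO and 100% = DMSO alone without agonist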
CHO-K1 Ca antag: nonselective inhibitor or artifact in parental CHO-K1 cells; ATP-induced calcium, Fluo-8 fluorescence; inhibition, % at 3 µM; hit rate 0.6% among 360,000; AID 602250;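 active = inhibition above a per-plate cutoff, the plate's mean sample inhibition plus 3 SD, cut at about 24% in these data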;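 also: 0% = DMSO plus EC80 ATP and 100% = DMSO alone without ATP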
M1 ag parental: nonselective activator or artifact in parental CHO-K1 cells | Fluo-8 calcium fluorescence; scaled to maximal ATP response, vehicle zero | hit rate 0.48% among 360,000 | activation, % at 3 µM; in the data active = activation above about 15%;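 also: untransfected CHO-K1 host cells lacking M1 receptor as counterscreen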
The depositor's hits bear a star.

What do the screens show for `C=CCNc1nc(Nc2ccc([N+](=O)[O-])cc2)nc(OC)n1`?
CHRM1 PAM: -2; CHO-K1 Ca PAM: -5; CHRM1 agonist: -9; M1 antag: -1; CHO-K1 Ca antag: 29*; M1 ag parental: -1

How did CCN=c1sc(C(=O)NCCc2ccccc2)cc(=O)n1CC do in these assays?
CHRM1 PAM: -4; CHO-K1 Ca PAM: 7; CHRM1 agonist: 4; M1 antag: 30*; CHO-K1 Ca antag: 15; M1 ag parental: 6

How did Cc1ccc(C)c(S(=O)(=O)N2CCN(C(=O)c3sccc3C)CC2)c1 do in these assays?
CHRM1 PAM: 11; CHO-K1 Ca PAM: 8; CHRM1 agonist: -2; M1 antag: -11; CHO-K1 Ca antag: -14; M1 ag parental: 1

Results for CCOC(=O)c1cn(Cc2ccccc2)c2cc(C)nn2c1=O ?
CHRM1 PAM: 0; CHO-K1 Ca PAM: 14; CHRM1 agonist: -1; M1 antag: -6; CHO-K1 Ca antag: -15; M1 ag parental: 1

What do the screens show for `c1ccc(C2[C@H]3CN(CC4CCCCC4)[C@H](c4ccccc4)C34CC2(c2ccccc2)C4)cc1` (some centres not stated)?
CHRM1 PAM: -10; CHO-K1 Ca PAM: 13; CHRM1 agonist: -9; M1 antag: 8; CHO-K1 Ca antag: -11; M1 ag parental: 1

How did COc1ccc(NC(=O)CC(NCc2ccccn2)C(=O)O)cc1 (configuration not stated) do in these assays?
CHRM1 PAM: 11; CHO-K1 Ca PAM: 20; CHRM1 agonist: -5; M1 antag: -2; CHO-K1 Ca antag: 3; M1 ag parental: 18*

Results for CC1(C(=O)NS(=O)(=O)C2CC2)CCN(C(=O)CSc2ccccc2)C1 (configuration not stated) ?
CHRM1 PAM: 9; CHO-K1 Ca PAM: -10; CHRM1 agonist: -3; M1 antag: -13; CHO-K1 Ca antag: 10; M1 ag parental: 0

Results for C/C=C/COC(=O)C1=C(C)NC(=O)NC1c1ccc2c(c1)OCO2 (configuration not stated) ?
CHRM1 PAM: 1; CHO-K1 Ca PAM: -6; CHRM1 agonist: -4; M1 antag: 4; CHO-K1 Ca antag: 25*; M1 ag parental: 1

How did COc1ccc(C(=O)Nc2ccccc2N2CCN(C(=O)c3ccccc3)CC2)cc1Br do in these assays?
CHRM1 PAM: -14; CHO-K1 Ca PAM: -12; CHRM1 agonist: -5; M1 antag: 35*; CHO-K1 Ca antag: 6; M1 ag parental: 4

What do the screens show for `Cc1occc(=O)c1OCc1c(F)cccc1Cl`?
CHRM1 PAM: 3; CHO-K1 Ca PAM: 6; CHRM1 agonist: -7; M1 antag: 2; CHO-K1 Ca antag: 10; M1 ag parental: 16*

What do the screens show for `Cc1nn(Cc2ccc(C(=O)Nc3ccccc3C(F)(F)F)o2)c(C)c1Br`?
CHRM1 PAM: -7; CHO-K1 Ca PAM: 4; CHRM1 agonist: 1; M1 antag: 6; CHO-K1 Ca antag: 2; M1 ag parental: 2

Results for O=C(CCn1cccc1)NCc1ccc2c(c1)OCO2 ?
CHRM1 PAM: 5; CHO-K1 Ca PAM: -5; CHRM1 agonist: 1; M1 antag: 0; CHO-K1 Ca antag: 27*; M1 ag parental: 0

What do the screens show for `O=C(OCC(=O)N1CCCC1)c1c(Cl)ccc(Cl)c1Cl`?
CHRM1 PAM: 11; CHO-K1 Ca PAM: -7; CHRM1 agonist: 4; M1 antag: 13; CHO-K1 Ca antag: 2; M1 ag parental: 0

What do the screens show for `CCOC(=O)C1=C[C@@H](C(C)C)N(S(=O)(=O)c2ccc(C)cc2)[C@H]1c1ccc(C(F)(F)F)cc1`?
CHRM1 PAM: -9; CHO-K1 Ca PAM: 2; CHRM1 agonist: -7; M1 antag: 11; CHO-K1 Ca antag: 5; M1 ag parental: 0

How did CCN(CCn1cccn1)C(=O)c1cc(COc2cc(C)ccc2C)on1 do in these assays?
CHRM1 PAM: -1; CHO-K1 Ca PAM: 10; CHRM1 agonist: 0; M1 antag: 17; CHO-K1 Ca antag: 10; M1 ag parental: 0

Results for CN(C)C(CNC(=O)c1ccc(NC(=O)CC#N)cc1)c1ccccc1 (configuration not stated) ?
CHRM1 PAM: -20; CHO-K1 Ca PAM: -5; CHRM1 agonist: -8; M1 antag: 30*; CHO-K1 Ca antag: -5; M1 ag parental: 0

How did Cc1ccc(S(=O)(=O)NCCC(=O)Nc2cc(F)ccc2C)cc1C do in these assays?
CHRM1 PAM: -10; CHO-K1 Ca PAM: -14; CHRM1 agonist: -2; M1 antag: 21*; CHO-K1 Ca antag: 6; M1 ag parental: 1

What do the screens show for `CCCC(O)(c1ccc(Cl)cc1)C(CN1CCOCC1)c1ccccc1` (configuration not stated)?
CHRM1 PAM: -21; CHO-K1 Ca PAM: 0; CHRM1 agonist: -8; M1 antag: 61*; CHO-K1 Ca antag: 0; M1 ag parental: 0

Results for Cc1ccc(C)c(OCc2cc(C(=O)NC3CCN(Cc4ccccc4)CC3)no2)c1 ?
CHRM1 PAM: -15; CHO-K1 Ca PAM: -7; CHRM1 agonist: 3; M1 antag: 32*; CHO-K1 Ca antag: 4; M1 ag parental: 15

Results for O=C(CC[C@H]1O[C@@H](n2ccc(=O)[nH]c2=O)[C@H](O)[C@@H]1O)N[C@H](Cc1ccccc1)C(=O)NCc1cccs1 ?
CHRM1 PAM: 0; CHO-K1 Ca PAM: -3; CHRM1 agonist: -6; M1 antag: 1; CHO-K1 Ca antag: 17; M1 ag parental: 0

How did COc1ccc(NC(=O)CN2CCN(CC(=O)Nc3ccccc3Cl)CC2)c(OC)c1 do in these assays?
CHRM1 PAM: 6; CHO-K1 Ca PAM: 19; CHRM1 agonist: -2; M1 antag: -10; CHO-K1 Ca antag: -22; M1 ag parental: 1

How did O=C(Cn1ccccc1=S)c1ccc(Cl)c(Cl)c1 do in these assays?
CHRM1 PAM: 8; CHO-K1 Ca PAM: 24; CHRM1 agonist: -6; M1 antag: -6; CHO-K1 Ca antag: -16; M1 ag parental: 2

What do the screens show for `O=C(c1ccc2nc[nH]c2c1)N1CCN(c2ncc(C(F)(F)F)cc2Cl)CC1`?
CHRM1 PAM: 26*; CHO-K1 Ca PAM: -13; CHRM1 agonist: 11; M1 antag: 1; CHO-K1 Ca antag: -1; M1 ag parental: 2

Results for CC(=O)NC(c1ccc(F)c(F)c1)c1nc(-c2cccc(C(C)C)c2)cs1 (configuration not stated) ?
CHRM1 PAM: 2; CHO-K1 Ca PAM: 14; CHRM1 agonist: -5; M1 antag: -6; CHO-K1 Ca antag: -6; M1 ag parental: 1

Results for Cc1cc(OC(=O)c2c(Cl)cc(Cl)cc2Cl)nc(C)n1 ?
CHRM1 PAM: 24*; CHO-K1 Ca PAM: 22; CHRM1 agonist: -4; M1 antag: -17; CHO-K1 Ca antag: -21; M1 ag parental: 0

How did OC(COC(c1ccccc1)c1ccccc1)CN1CCCCC1 (configuration not stated) do in these assays?
CHRM1 PAM: -4; CHO-K1 Ca PAM: 0; CHRM1 agonist: -7; M1 antag: -12; CHO-K1 Ca antag: 6; M1 ag parental: 0

High-throughput results as filed in PubChem BioAssay.
